In PubChem BioAssay (NCI):
Compounds without any hit were thinned out: in the full panel of roughly 79,000, 15% have a hit. No stated cut-off is given here; in the data, active means growth inhibition above about 70%; inactive means the rest.

What was measured:
[1] = NCI Yeast Anticancer Drug Screen. Data for the rad50 strain (AID 155);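 further: 0% = growth of vehicle-only cultures of the same strain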; details: S. cerevisiae rad50 strain growth inhibition; at 50.0 µM; active compounds read high
In short: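 DNA repair mutant yeast, compound exposure, growth read-out; inhibition is taken relative to vehicle.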

[2] = NCI Yeast Anticancer Drug Screen. Data for the mec2-1 strain (AID 157); details: S. cerevisiae mec2-1 strain, at 50.0 µM, active compounds read high
In short: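 Growth inhibition is read against vehicle-treated controls after compound exposure of the mec2-1 yeast strain, which is defective in DNA damage repair or cell cycle control.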

[3] = NCI Yeast Anticancer Drug Screen. Data for the sgs1 mgt1 strain (AID 161);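 further: 0% = growth of cultures given vehicle only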; details: S. cerevisiae sgs1 mgt1 strain, at 50.0 µM, active compounds read high
In short: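 Percent growth inhibition was derived by comparing compound-exposed mutant yeast with vehicle-exposed cultures. The strain carries alterations in DNA damage repair.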

[4] = NCI Yeast Anticancer Drug Screen. Data for the cln2 rad14 strain (AID 165);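 further: 0% = growth equal to vehicle treated cultures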; details: S. cerevisiae cln2 rad14 strain, at 50.0 µM, active compounds read high
In short: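 Growth inhibition, relative to vehicle-treated controls, is the read-out. The test organism is a yeast strain with defined genetic alterations, cln2 rad14.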

[5] = NCI Yeast Anticancer Drug Screen. Data for the bub3 strain (AID 167); details: S. cerevisiae bub3 mutant strain, at 50.0 µM, active compounds read high
In short: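 In this screen, a yeast mutant lacking normal mitotic checkpoint function is challenged with compound. Relative growth versus vehicle gives the inhibition value.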

[6] = NCI Yeast Anticancer Drug Screen. Data for the mlh1 rad18 strain (AID 175); details: S. cerevisiae mlh1 rad18 strain growth inhibition; at 50.0 µM; active compounds read high
In short: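 Cells of a genetically altered yeast strain, deficient in DNA damage repair, were treated with compound. Their growth was then compared with that of vehicle-treated cultures to give inhibition.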

Measured: growth inhibition

OCCN(Cc1ccccc1)C(c1ccccc1)C(O)c1ccccc1 (configuration not stated)
inactive: [1] -2.8% | [2] 7.65% | [3] 24.2% | [4] 29.2% | [5] 1.7% | [6] 1.3%

CCOC(=O)c1cc2c(nc1N)C(=O)CCCC2
inactive: [1] -34.5% | [2] -59.1% | [3] -48.3% | [4] -23.9% | [5] -24.6% | [6] -31.6%

COc1ccc(/C=N/N2CN(C(C)C(=O)O)B(NC34CC5CC(CC(C5)C3)C4)N=C2N)cc1OC (configuration not stated)
inactive: [1] -16.6% | [2] -14.2% | [3] 10.3% | [4] -25.2% | [5] 1.3% | [6] -6.4%

COc1c(C)cc(-c2cc(C)c(OC)c(C)c2)cc1C
inactive: [1] -3.45% | [2] 8.05% | [3] 1.7% | [4] 9.4% | [5] -8.8% | [6] -3.55%

CN1C(=O)C2(C=CCCC2)c2ccccc21 (configuration not stated)
inactive: [1] -10.5% | [2] -8.4% | [3] -0.7% | [4] -14.3% | [5] -0.5% | [6] -10.4%

Cc1ccc2nc(-c3ccc(Cl)cc3Cl)oc(=O)c2c1
inactive: [1] -9.35% | [2] 3.8% | [3] 20.4% | [4] -12.8% | [5] 20.6% | [6] -7.15%

CC(C)C(CC1CCCCC1)C(C)O (configuration not stated)
inactive: [1] -7.65% | [2] -0.45% | [3] -14.6% | [4] -14.4% | [5] -9.35% | [6] -17.6%

O=c1c(Cl)c(N2CCCCC2)cnn1-c1ccccc1
inactive: [1] 20.8% | [2] 14.2% | [3] 16.6% | [4] 7.6% | [5] 14.1% | [6] 19.4%

O=C(O)C1CC1(c1ccccc1)c1ccccc1 (configuration not stated)
inactive: [1] 18.6% | [2] 4.65% | [3] -1.05% | [4] -24.8% | [5] -12.2% | [6] 15.8%

CC(C)=NNc1snnc1C(N)=O
inactive: [1] 13.2% | [2] 26.9% | [3] 13.3% | [4] -2% | [5] -13.2% | [6] 28.4%

Cc1cc(C)c(C#[N+][O-])c(C)c1C#[N+][O-]
inactive: [1] 5.9% | [2] 8.1% | [3] -5.8% | [4] 13.7% | [5] -1.1% | [6] 15.4%

CCOC(=O)NNC(=O)NC12CC3CC(CC(C3)C1)C2
inactive: [1] -16.7% | [2] -7.7% | [3] 5.6% | [4] -24.6% | [5] -3.85% | [6] 1.75%

CCOC(=O)Nc1ccccc1
inactive: [1] -1.65% | [2] 12.3% | [3] 1.55% | [4] -4.15% | [5] -6.8% | [6] 22.7%

C=C(C)C(=O)OC1C[C@H](COC(C)=O)C2CC=C(CO)C2C2OC(=O)C(=C)[C@H]12 (some centres not stated)
inactive: [1] 16.9% | [2] 15.1% | [3] 10.2% | [4] -1.25% | [5] -1.25% | [6] 25.1%

CCCC/C(CC)=N\N=C(/CC)CCCC
inactive: [1] 7.3% | [2] 7.2% | [3] 17.9% | [4] -28.2% | [5] 3.15% | [6] 17.5%

CC(C)=CCC/C(C)=C/CO
inactive: [1] -48.8% | [2] -27.8% | [3] -3.55% | [4] 35.1% | [5] -47.8% | [6] -14.2%

CCCCOC(=O)C(C)O (configuration not stated)
inactive: [1] 41.1% | [2] 16.3% | [3] 21.6% | [4] 19.3% | [5] 0.05% | [6] 24.9%

O=c1oc2c(c(N(c3ccccc3)c3ccccc3)c1Cl)CCc1nc(-c3ccccc3)sc1-2
inactive: [1] 3% | [2] -1.25% | [3] -7.6% | [4] 10.8% | [5] -1.55% | [6] -14.9%

C/C(N)=N/C(=O)OCCOC(=O)/N=C(\C)N
inactive: [1] -2.25% | [2] 8.3% | [3] -9.35% | [4] -5.3% | [5] 15% | [6] 1.9%

c1csc(C(NC2=NCCO2)C2CC2)c1 (configuration not stated)
inactive: [1] -32.9% | [2] -11.2% | [3] -22.9% | [4] -25.1% | [5] -27.5% | [6] 41.8%

CCCNc1ccc2c(c1)C(=O)c1ccccc1-2
inactive: [1] -3.5% | [2] -1.1% | [3] -0.15% | [4] -6.2% | [5] -0.65% | [6] -1.8%

S=c1nc(-c2ccnc(-c3nc(=S)[nH][nH]3)c2)[nH][nH]1
inactive: [1] -18.4% | [2] -18.4% | [3] -18.8% | [4] 43.7% | [5] -9.75% | [6] -43.7%

CCc1ccc(OC(C)=O)cc1
inactive: [1] 12.5% | [2] 10.6% | [3] -13.2% | [4] -21.7% | [5] 6.6% | [6] 15.6%

CC(=O)C1CC=C(C)CC1 (configuration not stated)
inactive: [1] -6.8% | [2] -9.55% | [3] 15.8% | [4] 14.6% | [5] -2.85% | [6] 2.6%

CCCC(=O)n1[nH]c(=O)n(C(C)(C)C)c1=O
inactive: [1] 2.3% | [2] -7.65% | [3] 14.8% | [4] 6.4% | [5] 7.5% | [6] -22.8%

NC(=O)CNC(=O)C(CO)NC(=O)OCc1ccccc1 (configuration not stated)
inactive: [1] 2.35% | [2] -10% | [3] 10.7% | [4] -6.2% | [5] -11.1% | [6] 0.3%

Cc1ccc(-n2nc3c(c(C#N)c2=O)-c2ccccc2C3=O)cc1
inactive: [1] -27.6% | [2] -4.4% | [3] -31.8% | [4] -38.5% | [5] -2.7% | [6] -14.3%

CSC(=S)N/N=C(\c1ccccc1)c1ccccn1
inactive: [1] 0.3% | [2] 13.2% | [3] 0.85% | [4] 10.4% | [5] 21.2% | [6] 5.75%

COc1cc(C(=O)O)c(I)c(OC)c1OC
inactive: [1] -10.9% | [2] -5.85% | [3] -6.25% | [4] -4.85% | [5] 3.6% | [6] -9.65%

ClC[P+](c1ccccc1)(c1ccccc1)c1ccccc1
inactive: [1] 38.2% | [2] 19.3% | [3] 13.2% | [4] 11.6% | [5] 24.8% | [6] 33.4%

CSc1ccc(OC(=O)NC2CCCCC2)cc1C
inactive: [1] 7.5% | [2] 22.4% | [3] 13.6% | [4] 6.25% | [5] 28.6% | [6] 14.8%

O=c1[nH]cnc2nn(C3OC(CO)C(O)C3O)cc12 (configuration not stated)
inactive: [1] -20.4% | [2] 12.9% | [3] -6.85% | [4] -5.65% | [5] 9.25% | [6] -18.9%

C=C(C)CN(C#N)CC(=C)C
inactive: [1] -15.2% | [2] 10.6% | [3] 6.35% | [4] -17.2% | [5] -3.95% | [6] 3.45%

CC(C)CC(CC(C)C)NCC(C)OC(=O)c1ccc(N(C)C)cc1 (configuration not stated)
inactive: [1] 57.5% | [2] -4.2% | [3] 20.2% | [4] -7.55% | [5] 2.6% | [6] 1.3%

CCN(c1ccccc1)S(=O)(=O)c1ccccc1N
inactive: [1] -0.75% | [2] -13.2% | [3] 10.7% | [4] 14.4% | [5] -3.6% | [6] -0.4%

Cc1ccc(Br)c2c1CCC2=O
inactive: [1] 1.85% | [2] -5.05% | [3] 0.9% | [4] -52.5% | [5] -23% | [6] 1.65%

O=[N+]([O-])c1cccc(S(=O)(=O)NC2c3ccccc3Oc3ccccc32)c1
inactive: [1] 22% | [2] -3.65% | [3] 26.9% | [4] 21.4% | [5] -10.7% | [6] 24.8%
